Source: PubChem BioAssay (NCATS)
A number with no mark means an inactive call. Records with an inconclusive call do not appear. Entries that show only a call come without a potency. The source made the active and inactive calls. Unless noted, calls come from the whole dose curve; as a rule, active = well fitted curve in the direction sought with a large enough effect; inconclusive = small, poorly fitted or top-dose-only effect, or another doubt; inactive = no such curve, though single readings can be large; an effect the other way counts as inactive or inconclusive.

How the values were obtained:
[1] = target: Mitogen-activated protein kinase 10 (Mus musculus) (UniProt Q61831); test: JNK3 AlphaScreen Assay (AID 530; active = well fitted curve in either direction with a large enough effect, not every such curve was filed as active;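 note: kinase came from lysate of stimulated human HepG2 cells; signal reports phosphorylation of biotinylated GST-cJun 1-79 at Ser73 with 10 µM ATP; series mostly up to about 57 µM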)
Method in brief: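 qHTS format: compounds tested as titrations against IL-1beta/TNF-alpha-activated HepG2 lysate JNK3 with biotin-GST-cJun substrate and 10 uM ATP at room temperature. Loss of anti-phospho-cJun AlphaScreen signal indicates inhibition.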

[2] = target: Cytochrome P450 3A4 (Homo sapiens) (UniProt P08684); test: qHTS Assay for Activators of Cytochrome P450 3A4 (AID 885); note: nearly all actives have a fitted effect of over 65% in size
Method in brief: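 Signal was normalized against complete inhibition by 57 uM ketoconazole. The reaction used 20nM CYP3A4 with 25uM Luciferin-PPXE, 10-min compound preincubation and a 60-min NADPH-supported step at RT.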

[3] = target: Cytochrome P450 3A4 (Homo sapiens) (UniProt P08684); test: qHTS Assay for Inhibitors and Substrates of Cytochrome P450 3A4 (AID 884); note: nearly all actives have a fitted effect of over 50% in size; note: potency is the fitted concentration of half-maximal effect
Method in brief: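 20 nM human CYP3A4 with 25 uM Luciferin-PPXE (at KM) in 200 mM KPO4, preincubated 10 min with compound; NADPH regeneration started a 60 min RT reaction. Luciferin detected by luminescence, normalized to 57 uM ketoconazole as full inhibition.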

[4] = Confirmation and Secondary Assay for Modulators of Hemoglobin Beta Chain Splicing at IVS2 654 locus (AID 910);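 note: HeLa cells stably carrying EGFP split by mutant beta-globin IVS2-654 intron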
Method in brief: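 HeLa cells stably expressing EGFP interrupted by β-globin IVS2-654 intron, seeded overnight in Opti-MEM/2% FCS, then treated 2 days at 37 °C. Restored splicing read as total peak GFP intensity per well by laser scanning cytometry (488 nm excitation, 500–520 nm emission); 500 nM antisense PNA as control.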

[5] = Confirmation and Secondary Assay for Modulators of Hemoglobin Beta Chain Splicing at IVS2 705 locus (AID 930);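 note: HeLa cells stably expressing the EGFP-705 splicing reporter; GFP fluorescence per well restored by corrected splicing of the IVS2-705 intron in EGFP; series mostly up to about 46 µM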
Method in brief: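 Fluorescence gain (488 nm laser, 500-520 nm PMT) reflects restored correct splicing of a mutant IVS2-705 intron inside EGFP in stably transfected HeLa cells after 2-day compound treatment.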

[6] = target: Ubiquitin carboxyl-terminal hydrolase 1 (Homo sapiens) (UniProt O94782); test: Inhibitors of USP1/UAF1: Pilot qHTS (AID 504865);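 note: rhodamine fluorescence freed from ubiquitin-rhodamine substrate followed over time; top concentration of the series differs between compounds; nearly all actives have a fitted effect of over 35% in size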
Method in brief: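 USP1/UAF1 complex (1nM) preincubated with compound 15 min at room temperature, then Ub-Rho substrate (150nM final) added. Fluorescence read kinetically at 480/540 nm, 6 reads every 60 seconds. Buffer: 50mM HEPES pH 7.8, 0.5mM EDTA, 0.1 mg/ml BSA, 1mM TCEP, 0.01% Tween-20.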

[7] = target: Cytochrome P450 2C19 (Homo sapiens) (UniProt P33261); test: qHTS Assay for Inhibitors and Substrates of Cytochrome P450 2C19 (AID 899); note: potency is the fitted concentration of half-maximal effect; nearly all actives have a fitted effect of over 60% in size
Method in brief: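 Luminescent read-out of luciferin formed from Luciferin-H EGE (10uM, equal to KM). Enzyme 5nM in 50mM KPO4; compound added, 10 min at 37C, then NADPH regenerating system for 60 min at 37C. Full inhibition defined by 57uM ketoconazole.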

[8] = target: 3',5'-cyclic-AMP phosphodiesterase 4B (Homo sapiens) (UniProt Q07343); test: qHTS Assay for Inhibitors of PDE-IV (AID 607; active = well fitted activation curve with a large enough effect in the main read-out, with a control signal flat, not every such curve was filed as active)
Method in brief: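 Cell-based read-out of cAMP via a modified cyclic nucleotide-gated channel and membrane potential dye (535/590 nm) in HEK293 cells expressing PDE4 endogenously. Compounds tested up to 22.9 uM final; 100 uM RO 20-1724 reference.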

[9] = target: Cytochrome P450 2D6 (Homo sapiens) (UniProt P10635); test: qHTS Assay for Inhibitors and Substrates of Cytochrome P450 2D6 (AID 891); note: potency is the fitted concentration of half-maximal effect; nearly all actives have a fitted effect of over 60% in size
Method in brief: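 Human CYP2D6 (5 nM) with 30 uM Luciferin-ME EGE (at Km) in 100 mM KPO4, compound preincubated 10 min, then NADPH regeneration system for 60 min at room temperature. Luciferin read by luminescence; normalized to 1.43 uM quinidine.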

[10] = target: Cytochrome P450 2C9 (Homo sapiens) (UniProt P11712); test: qHTS Assay for Inhibitors and Substrates of Cytochrome P450 2C9 (AID 883); note: potency is the fitted concentration of half-maximal effect; nearly all actives have a fitted effect of over 60% in size
Method in brief: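 10nM CYP2C9 + 100uM Luciferin-H (=KM), 25mM KPO4; cpd 10 min 37C; NADPH regen, 60 min 37C; stop/detect with P450 Glo-Buffer 20 min; luminescence. Norm. to 57uM sulphaphenazole as full inhibition.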

Sequence of Cytochrome P450 3A4 (Homo sapiens) (P08684 whole entry, looked up): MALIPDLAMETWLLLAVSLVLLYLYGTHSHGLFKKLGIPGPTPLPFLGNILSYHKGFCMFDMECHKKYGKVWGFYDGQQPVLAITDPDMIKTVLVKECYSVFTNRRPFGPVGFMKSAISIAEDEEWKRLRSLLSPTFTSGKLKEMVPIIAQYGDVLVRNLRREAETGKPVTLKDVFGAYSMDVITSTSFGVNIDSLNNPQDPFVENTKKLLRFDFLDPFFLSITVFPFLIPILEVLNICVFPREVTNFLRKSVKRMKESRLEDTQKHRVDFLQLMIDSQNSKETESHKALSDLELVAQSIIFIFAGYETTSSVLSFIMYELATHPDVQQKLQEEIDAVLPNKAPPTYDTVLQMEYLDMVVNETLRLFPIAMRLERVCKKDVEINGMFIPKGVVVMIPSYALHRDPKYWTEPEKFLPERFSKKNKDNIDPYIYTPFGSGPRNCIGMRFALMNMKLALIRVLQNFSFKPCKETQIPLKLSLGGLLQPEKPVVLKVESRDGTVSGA
Sequence of 3',5'-cyclic-AMP phosphodiesterase 4B (Homo sapiens) (Q07343 whole entry, looked up): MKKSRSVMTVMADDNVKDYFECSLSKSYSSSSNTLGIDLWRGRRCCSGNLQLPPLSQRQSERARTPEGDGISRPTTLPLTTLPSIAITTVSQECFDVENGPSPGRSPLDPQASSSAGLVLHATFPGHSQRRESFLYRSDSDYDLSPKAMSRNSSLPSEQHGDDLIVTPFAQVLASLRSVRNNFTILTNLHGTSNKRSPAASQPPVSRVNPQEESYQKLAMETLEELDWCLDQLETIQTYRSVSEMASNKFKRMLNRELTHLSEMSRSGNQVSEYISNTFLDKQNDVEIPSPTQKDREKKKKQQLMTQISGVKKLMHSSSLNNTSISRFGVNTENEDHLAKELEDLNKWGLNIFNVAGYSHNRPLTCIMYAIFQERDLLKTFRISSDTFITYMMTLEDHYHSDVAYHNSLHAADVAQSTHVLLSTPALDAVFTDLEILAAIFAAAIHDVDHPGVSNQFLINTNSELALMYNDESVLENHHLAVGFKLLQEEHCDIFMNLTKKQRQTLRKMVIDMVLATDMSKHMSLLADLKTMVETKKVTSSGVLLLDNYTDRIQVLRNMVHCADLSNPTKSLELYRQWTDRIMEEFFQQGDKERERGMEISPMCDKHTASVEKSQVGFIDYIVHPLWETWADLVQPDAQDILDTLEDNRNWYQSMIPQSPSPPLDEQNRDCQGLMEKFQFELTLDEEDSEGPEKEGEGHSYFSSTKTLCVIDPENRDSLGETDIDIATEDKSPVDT
Sequence of Cytochrome P450 2C19 (Homo sapiens) (P33261 whole entry, looked up): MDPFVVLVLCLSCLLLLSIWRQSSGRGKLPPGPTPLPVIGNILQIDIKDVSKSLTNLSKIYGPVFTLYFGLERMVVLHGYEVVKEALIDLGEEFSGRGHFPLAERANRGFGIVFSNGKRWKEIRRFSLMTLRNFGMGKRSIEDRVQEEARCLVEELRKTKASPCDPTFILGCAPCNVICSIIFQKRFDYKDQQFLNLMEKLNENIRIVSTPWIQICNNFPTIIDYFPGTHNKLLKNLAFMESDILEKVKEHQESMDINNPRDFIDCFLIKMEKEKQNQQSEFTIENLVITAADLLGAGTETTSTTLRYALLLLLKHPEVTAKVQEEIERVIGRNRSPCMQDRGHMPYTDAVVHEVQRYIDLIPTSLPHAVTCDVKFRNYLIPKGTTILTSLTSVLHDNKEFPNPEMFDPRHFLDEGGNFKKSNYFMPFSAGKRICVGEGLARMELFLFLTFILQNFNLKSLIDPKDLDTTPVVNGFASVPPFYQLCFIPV
Sequence of Ubiquitin carboxyl-terminal hydrolase 1 (Homo sapiens) (O94782 whole entry, looked up): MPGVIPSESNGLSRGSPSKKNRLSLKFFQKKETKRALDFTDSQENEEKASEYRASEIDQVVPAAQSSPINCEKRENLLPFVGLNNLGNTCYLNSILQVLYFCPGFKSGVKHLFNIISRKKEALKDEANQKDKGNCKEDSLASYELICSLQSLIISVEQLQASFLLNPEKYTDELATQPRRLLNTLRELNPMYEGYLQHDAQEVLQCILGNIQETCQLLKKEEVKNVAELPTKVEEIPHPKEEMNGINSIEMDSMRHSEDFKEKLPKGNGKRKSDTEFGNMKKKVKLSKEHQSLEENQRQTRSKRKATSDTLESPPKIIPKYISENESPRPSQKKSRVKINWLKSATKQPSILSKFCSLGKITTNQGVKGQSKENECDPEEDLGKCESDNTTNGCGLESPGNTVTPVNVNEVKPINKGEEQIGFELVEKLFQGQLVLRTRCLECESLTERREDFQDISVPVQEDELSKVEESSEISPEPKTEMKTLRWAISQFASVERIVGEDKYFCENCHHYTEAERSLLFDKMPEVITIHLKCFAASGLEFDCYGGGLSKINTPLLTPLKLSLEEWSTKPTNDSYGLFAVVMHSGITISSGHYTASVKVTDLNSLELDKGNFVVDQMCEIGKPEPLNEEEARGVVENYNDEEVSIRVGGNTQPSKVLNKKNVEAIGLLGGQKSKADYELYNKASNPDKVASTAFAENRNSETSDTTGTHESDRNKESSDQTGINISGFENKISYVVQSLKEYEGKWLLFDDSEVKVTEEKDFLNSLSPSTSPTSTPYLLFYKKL
Sequence of Cytochrome P450 2C9 (Homo sapiens) (P11712 whole entry, looked up): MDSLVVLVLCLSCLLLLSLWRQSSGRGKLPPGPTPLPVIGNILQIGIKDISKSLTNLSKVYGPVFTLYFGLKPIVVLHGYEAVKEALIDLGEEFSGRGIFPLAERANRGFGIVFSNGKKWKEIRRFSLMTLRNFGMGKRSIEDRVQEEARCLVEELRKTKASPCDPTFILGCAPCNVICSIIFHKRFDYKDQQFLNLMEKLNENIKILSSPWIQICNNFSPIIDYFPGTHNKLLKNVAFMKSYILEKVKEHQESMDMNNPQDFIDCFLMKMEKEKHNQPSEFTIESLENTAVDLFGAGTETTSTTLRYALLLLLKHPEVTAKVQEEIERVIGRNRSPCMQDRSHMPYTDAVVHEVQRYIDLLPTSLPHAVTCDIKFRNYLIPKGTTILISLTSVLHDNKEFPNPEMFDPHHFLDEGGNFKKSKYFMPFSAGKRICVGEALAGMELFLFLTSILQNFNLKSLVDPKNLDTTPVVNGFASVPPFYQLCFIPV
Sequence of Cytochrome P450 2D6 (Homo sapiens) (P10635 whole entry, looked up): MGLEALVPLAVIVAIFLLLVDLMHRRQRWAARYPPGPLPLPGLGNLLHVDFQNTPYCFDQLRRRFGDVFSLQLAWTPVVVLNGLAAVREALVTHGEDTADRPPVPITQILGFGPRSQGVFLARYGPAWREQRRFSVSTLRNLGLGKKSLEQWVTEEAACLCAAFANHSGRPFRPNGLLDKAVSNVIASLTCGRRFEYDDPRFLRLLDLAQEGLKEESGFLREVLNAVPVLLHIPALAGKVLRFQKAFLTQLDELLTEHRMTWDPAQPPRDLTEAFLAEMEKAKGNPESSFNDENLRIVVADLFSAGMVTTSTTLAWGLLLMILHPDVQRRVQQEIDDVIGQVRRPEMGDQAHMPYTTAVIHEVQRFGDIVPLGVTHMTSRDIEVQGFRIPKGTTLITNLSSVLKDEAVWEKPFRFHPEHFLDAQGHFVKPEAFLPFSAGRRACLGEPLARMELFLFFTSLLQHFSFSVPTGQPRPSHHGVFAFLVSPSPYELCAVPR

SMILES: CCC/C=C(\CCC)C(NC(=O)c1ccc(-c2ccccc2)cc1)c1ccc(C(=O)OC)cc1 (stereo unspecified)
- Potency [1]: inactive
- Potency [2]: inactive

SMILES: CO/N=C(/C(=O)NC1C(=O)N2C(C(=O)O)=C(COC(N)=O)CSC12)c1ccco1 (stereo unspecified)
- Potency [3]: inactive
- Potency [4]: inactive
- Potency [5]: inactive
- Potency [6]: inactive

SMILES: COC(=O)[C@@]1(Cc2ccccc2)[C@H]2c3cc(C(=O)N4CCCC4)n(C)c3C[C@H]2CN1C(=O)c1ccccc1
- Potency [1]: inactive
- Potency [3]: 3980 nM (active)
- Potency [2]: inactive
- Potency [7]: 3980 nM (active)

SMILES: COC(=O)[C@@]1(Cc2ccc(OC)cc2)[C@H]2c3cc(C(=O)N4CCCC4)n(CCSCCO)c3C[C@H]2CN1C(=O)c1ccccc1
- Potency [1]: inactive
- Potency [8]: inactive

SMILES: C[C@@H](C(=O)NCc1nc2ccccc2[nH]1)[C@@H]1C[C@@]1(C)[C@@H](NC(=O)OCc1ccccc1)c1ccccc1
- Potency [1]: inactive
- Potency [8]: inactive
- Potency [2]: inactive

SMILES: COC(=O)[C@@]1(Cc2ccc(F)cc2)[C@H]2c3cc(C(=O)N4CCCC4)n(Cc4ccc(C)c(F)c4F)c3C[C@H]2CN1C(=O)c1ccccc1
- Potency [1]: inactive
- Potency [3]: 2510 nM (active)
- Potency [2]: inactive

SMILES: Cc1cc(CNC(=O)[C@@H]2C[C@H]2[C@@H](NP(=O)(c2ccccc2)c2ccccc2)c2ccccc2)nn1C
- Potency [1]: inactive
- Potency [8]: inactive
- Potency [3]: 398 nM (active)
- Potency [2]: inactive

SMILES: COC(=O)[C@@H]1C[C@H]1[C@@H](NC(=O)c1cnccn1)c1ccccc1
- Potency [1]: inactive
- Potency [8]: inactive

SMILES: C[C@@H](C(=O)Nc1ccc2ccccc2c1)[C@H]1C[C@]1(C)[C@H](NS(=O)(=O)c1ccc(-c2ccccc2)cc1)c1ccccc1
- Potency [1]: inactive
- Potency [8]: inactive
- Potency [9]: 2000 nM (active)

SMILES: COC(=O)[C@@H]1C[C@H]1[C@@H](NS(=O)(=O)c1ccc(-c2ccccc2)cc1)c1ccccc1
- Potency [1]: inactive
- Potency [8]: inactive

SMILES: COC(=O)[C@@]1(Cc2ccccc2)[C@H]2c3cc(C(=O)N(C)C)n(Cc4ccsc4Br)c3C[C@H]2CN1C(=O)c1ccccc1
- Potency [1]: inactive
- Potency [8]: inactive
- Potency [10]: 3980 nM (active)
- Potency [3]: 1580 nM (active)
- Potency [2]: inactive
- Potency [7]: 2000 nM (active)

SMILES: O=C(NCc1ccccc1)[C@H]1C[C@@H]1[C@H](NP(=O)(c1ccccc1)c1ccccc1)c1ccccc1
- Potency [1]: inactive
- Potency [8]: inactive

SMILES: C=C(CC1([C@@H](NP(=O)(c2ccccc2)c2ccccc2)[C@H]2C[C@@H]2CCCC)CC1)c1cccc(OC)c1
- Potency [1]: inactive
- Potency [8]: inactive
- Potency [3]: 2510 nM (active)
- Potency [2]: inactive
